Laboratory results from PubChem BioAssay (NCI).
Compounds without any hit were thinned out: in the full panel of roughly 79,000, 15% have a hit. Calls of active or inactive are those of the source. No stated cut-off is given here; in the data, active means growth inhibition above about 70%; inactive means the rest.

How the values were obtained:
[1] = NCI Yeast Anticancer Drug Screen. Data for the mec2-1 strain (AID 157); settings: S. cerevisiae mec2-1 strain, stronger effect = higher value
Summary of the method: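 Yeast mec2-1 mutant treated with compound. Readout: growth inhibition vs vehicle controls.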

[2] = NCI Yeast Anticancer Drug Screen. Data for the rad14 strain (AID 159);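 further: 0% = growth of vehicle-treated control cultures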; settings: S. cerevisiae rad14 strain growth inhibition, stronger effect = higher value
Summary of the method: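 Vehicle-treated cultures served as the baseline for growth inhibition of a DNA repair-mutant yeast strain exposed to each compound.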

[3] = NCI Yeast Anticancer Drug Screen. Data for the sgs1 mgt1 strain (AID 161);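 further: 0% = growth of cultures given vehicle only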; settings: S. cerevisiae sgs1 mgt1 strain, stronger effect = higher value
Summary of the method: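 Test agents were incubated with a DNA-repair-mutant yeast strain. Growth was then read and compared against vehicle-treated controls.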

[4] = NCI Yeast Anticancer Drug Screen. Data for the CLN2oe strain (AID 163);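 further: 0% = growth of vehicle-only control cultures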; settings: S. cerevisiae CLN2oe strain, stronger effect = higher value
Summary of the method: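 Read-out: yeast growth inhibition, expressed relative to vehicle-only controls. The strain bears an engineered cell-cycle alteration.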

[5] = NCI Yeast Anticancer Drug Screen. Data for the cln2 rad14 strain (AID 165);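 further: 0% = growth equal to vehicle treated cultures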; settings: S. cerevisiae cln2 rad14 strain, stronger effect = higher value
Summary of the method: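 cln2 rad14 yeast strain; compound exposure; growth inhibition read vs vehicle controls.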

[6] = NCI Yeast Anticancer Drug Screen. Data for the bub3 strain (AID 167); settings: S. cerevisiae bub3 mutant strain, stronger effect = higher value
Summary of the method: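 Inhibition values come from growth of compound-treated mutant yeast normalised to vehicle-treated controls.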

[7] = NCI Yeast Anticancer Drug Screen. Data for the wt2 strain (AID 169);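 further: 0% = growth of vehicle-treated yeast cultures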; settings: S. cerevisiae wt2 strain growth inhibition, stronger effect = higher value
Summary of the method: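 Read-out: growth inhibition versus vehicle-treated control cultures after compound exposure of the yeast strain.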

[8] = NCI Yeast Anticancer Drug Screen. Data for the mlh1 strain (AID 171);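 further: 0% = growth of vehicle-treated control cultures of the same strain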; settings: S. cerevisiae mlh1 strain growth inhibition, stronger effect = higher value
Summary of the method: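 Read-out: growth inhibition versus vehicle controls. Strain: engineered yeast with a defined DNA repair or cell cycle defect, compound-treated.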

[9] = NCI Yeast Anticancer Drug Screen. Data for the sgs1 strain (AID 173);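 further: 0% = growth of vehicle-only control cultures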; settings: S. cerevisiae sgs1 mutant, stronger effect = higher value
Summary of the method: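 Read-out: yeast growth inhibition relative to vehicle controls, following compound exposure of a strain with a defined DNA repair/cell cycle alteration.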

[10] = NCI Yeast Anticancer Drug Screen. Data for the mlh1 rad18 strain (AID 175); settings: S. cerevisiae mlh1 rad18 strain growth inhibition, stronger effect = higher value
Summary of the method: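 Yeast w/ defined DNA-repair lesions; compound exposure; growth vs vehicle controls → % inhibition.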

[11] = NCI Yeast Anticancer Drug Screen. Data for the rad18 strain (AID 177); settings: S. cerevisiae rad18 mutant growth inhibition, stronger effect = higher value
Summary of the method: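 Readout: growth inhibition vs vehicle controls. Cells: genetically altered yeast strain, DNA repair defect.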

[12] = NCI Yeast Anticancer Drug Screen. Data for the rad52 strain (AID 147);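 further: 0% = growth of vehicle-treated control cultures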; settings: S. cerevisiae rad52 mutant growth inhibition, stronger effect = higher value
Summary of the method: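 Read-out: growth inhibition versus vehicle-treated controls. Cells were a DNA repair-deficient yeast strain treated with compounds.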

[13] = NCI Yeast Anticancer Drug Screen. Data for the wt1 strain (AID 149);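 further: 0% = growth of vehicle-treated wt1 cultures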; settings: S. cerevisiae wt1 strain (SPY 50644) growth inhibition, stronger effect = higher value
Summary of the method: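 Vehicle-normalised growth inhibition; strain wt1; compound exposure.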

[14] = NCI Yeast Anticancer Drug Screen. Data for the rad50EPP+ strain (AID 151);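 further: 0% = growth of vehicle-treated control cultures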; settings: S. cerevisiae rad50 mutant strain, stronger effect = higher value
Summary of the method: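 Growth inhibition read against vehicle controls in rad50EPP+ yeast, a strain altered in DNA damage repair, after compound exposure.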

[15] = NCI Yeast Anticancer Drug Screen. Data for the mgt1 strain (AID 153); settings: S. cerevisiae mgt1 mutant growth inhibition, stronger effect = higher value
Summary of the method: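 mgt1 yeast grown with test compound; read-out is growth inhibition versus vehicle-treated cultures.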

[16] = NCI Yeast Anticancer Drug Screen. Data for the rad50 strain (AID 155);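 further: 0% = growth of vehicle-only cultures of the same strain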; settings: S. cerevisiae rad50 strain growth inhibition, stronger effect = higher value
Summary of the method: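 A DNA repair-deficient yeast mutant serves as the test organism; compound-induced growth inhibition is calculated against vehicle-treated cells.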

[17] = at 5.0 µM (retest, dose inferred, filed as 0.5)
[18] = at 50.0 µM (retest, dose inferred, filed as 5.0)

Measured: growth inhibition

O/N=C\c1c(O)ccc2ccccc12
inactive: [1]; [17] -2% | [1]; at 11.0 µM 2% | [1]; at 33.0 µM 12% | [1]; [18] 20% | [1]; at 50.0 µM 47.4% | [1]; at 100.0 µM 33% | [2]; at 1.2 µM -1% | [2]; at 3.7 µM 0% | [2]; at 11.0 µM 7% | [2]; at 33.0 µM 39% | [3]; [17] -6% | [4]; at 1.2 µM -6% | [4]; at 3.7 µM -6% | [4]; at 11.0 µM -5% | [4]; at 33.0 µM 3% | [4]; at 100.0 µM 28% | [5]; [17] -4% | [5]; [18] 21% | [5]; at 50.0 µM 10.3% | [6]; at 1.2 µM -4% | [6]; at 3.7 µM 0% | [6]; [17] 19% | [6]; at 11.0 µM 2% | [6]; at 33.0 µM 11% | [6]; at 100.0 µM 27% | [7]; at 1.2 µM -4% | [7]; at 3.7 µM -2% | [7]; at 11.0 µM -7% | [7]; at 33.0 µM 1% | [7]; at 100.0 µM 55% | [8]; at 1.2 µM -3% | [8]; at 3.7 µM -1% | [8]; at 11.0 µM 4% | [8]; at 33.0 µM 22% | [8]; at 100.0 µM 65% | [9]; at 1.2 µM 10% | [9]; at 3.7 µM 30% | [9]; at 11.0 µM -5% | [9]; at 33.0 µM 41% | [10]; [17] 3% | [11]; at 1.2 µM -3% | [11]; at 3.7 µM 0% | [11]; at 11.0 µM 6% | [11]; at 33.0 µM 30% | [11]; at 100.0 µM 69%
active: [2]; at 100.0 µM 75% | [3]; [18] 74% | [3]; at 50.0 µM 78.8% | [6]; [18] 88% | [6]; at 50.0 µM 75% | [9]; at 100.0 µM 80% | [10]; [18] 89% | [10]; at 50.0 µM 73.2%

CCOC(=O)c1[nH]cc(C)c1-c1cccn1-c1ccc(Cl)cc1[N+](=O)[O-]
active: [12]; at 100.0 µM 89% | [13]; at 100.0 µM 80% | [15]; at 100.0 µM 96% | [16]; at 100.0 µM 90% | [1]; at 100.0 µM 85% | [2]; at 100.0 µM 90% | [3]; [18] 87% | [4]; at 100.0 µM 92% | [6]; at 100.0 µM 91% | [7]; at 33.0 µM 84% | [7]; at 100.0 µM 93% | [8]; at 100.0 µM 96% | [9]; at 100.0 µM 95% | [11]; at 100.0 µM 89%
inactive: [12]; at 1.2 µM 13% | [12]; at 3.7 µM 19% | [12]; at 11.0 µM 27% | [12]; at 33.0 µM 25% | [13]; at 1.2 µM 16% | [13]; at 3.7 µM 6% | [13]; at 11.0 µM 16% | [13]; at 33.0 µM 12% | [14]; at 1.2 µM 22% | [14]; at 3.7 µM 30% | [14]; at 11.0 µM 32% | [14]; at 33.0 µM 32% | [14]; at 100.0 µM 55% | [15]; at 1.2 µM 3% | [15]; at 3.7 µM 17% | [15]; at 11.0 µM 20% | [15]; at 33.0 µM 48% | [16]; at 1.2 µM 1% | [16]; at 3.7 µM 8% | [16]; [17] 13% | [16]; at 11.0 µM 14% | [16]; at 33.0 µM 19% | [16]; [18] 43% | [16]; at 50.0 µM 32.5% | [1]; at 1.2 µM 4% | [1]; at 3.7 µM 15% | [1]; [17] 3% | [1]; at 11.0 µM -7% | [1]; at 33.0 µM 14% | [1]; [18] 48% | [1]; at 50.0 µM 46.1% | [2]; at 1.2 µM 21% | [2]; at 3.7 µM 15% | [2]; at 11.0 µM 16% | [2]; at 33.0 µM 31% | [3]; [17] 8% | [3]; at 50.0 µM 64.1% | [4]; at 1.2 µM -7% | [4]; at 3.7 µM -16% | [4]; at 11.0 µM -4% | [4]; at 33.0 µM -5% | [5]; [17] 11% | [5]; [18] 67% | [5]; at 50.0 µM 21.3% | [6]; at 1.2 µM 15% | [6]; at 3.7 µM 13% | [6]; [17] 9% | [6]; at 11.0 µM 12% | [6]; at 33.0 µM 32% | [6]; [18] 68% | [6]; at 50.0 µM 28.8% | [7]; at 1.2 µM -20% | [7]; at 3.7 µM -23% | [7]; at 11.0 µM -17% | [8]; at 1.2 µM 17% | [8]; at 3.7 µM 22% | [8]; at 11.0 µM 27% | [8]; at 33.0 µM 55% | [9]; at 1.2 µM 17% | [9]; at 3.7 µM 22% | [9]; at 11.0 µM 21% | [9]; at 33.0 µM 49% | [10]; [17] 11% | [10]; [18] 65% | [10]; at 50.0 µM 39.7% | [11]; at 1.2 µM 23% | [11]; at 3.7 µM 6% | [11]; at 11.0 µM 7% | [11]; at 33.0 µM 25%

Oc1ccc(-c2nc(-c3ccc(F)cc3)c(-c3ccc4ccccc4n3)[nH]2)cc1
active: [12]; at 11.0 µM 85% | [12]; at 33.0 µM 96% | [12]; at 100.0 µM 88% | [13]; at 100.0 µM 94% | [15]; at 11.0 µM 81% | [15]; at 33.0 µM 97% | [15]; at 100.0 µM 92% | [16]; at 11.0 µM 76% | [16]; at 33.0 µM 97% | [16]; at 50.0 µM 90.5% | [16]; at 100.0 µM 94% | [1]; at 33.0 µM 98% | [1]; at 50.0 µM 93% | [1]; at 100.0 µM 96% | [2]; at 33.0 µM 94% | [2]; at 100.0 µM 91% | [3]; at 50.0 µM 92.2% | [4]; at 11.0 µM 93% | [4]; at 33.0 µM 98% | [4]; at 100.0 µM 94% | [5]; at 50.0 µM 90.6% | [6]; at 11.0 µM 96% | [6]; at 33.0 µM 98% | [6]; at 50.0 µM 91.8% | [6]; at 100.0 µM 90% | [7]; at 11.0 µM 96% | [7]; at 33.0 µM 96% | [7]; at 100.0 µM 93% | [8]; at 33.0 µM 98% | [8]; at 100.0 µM 94% | [9]; at 11.0 µM 97% | [9]; at 33.0 µM 98% | [9]; at 100.0 µM 90% | [10]; [18] 70% | [10]; at 50.0 µM 85.8% | [11]; at 11.0 µM 96% | [11]; at 33.0 µM 97% | [11]; at 100.0 µM 94%
inactive: [12]; at 1.2 µM -48% | [12]; at 3.7 µM -41% | [13]; at 1.2 µM -60% | [13]; at 3.7 µM -54% | [13]; at 11.0 µM 64% | [13]; at 33.0 µM 18% | [14]; at 1.2 µM -43% | [14]; at 3.7 µM -37% | [14]; at 11.0 µM -26% | [14]; at 33.0 µM -16% | [14]; at 100.0 µM -18% | [15]; at 1.2 µM -28% | [15]; at 3.7 µM -31% | [16]; at 1.2 µM -31% | [16]; at 3.7 µM -44% | [16]; [17] 19% | [16]; [18] 54% | [1]; at 1.2 µM -40% | [1]; at 3.7 µM -27% | [1]; [17] 16% | [1]; at 11.0 µM 69% | [1]; [18] 63% | [2]; at 1.2 µM -51% | [2]; at 3.7 µM -49% | [2]; at 11.0 µM -6% | [3]; [17] 0% | [3]; [18] -41% | [4]; at 1.2 µM -5% | [4]; at 3.7 µM -8% | [5]; [17] 13% | [5]; [18] -33% | [6]; at 1.2 µM -32% | [6]; at 3.7 µM -20% | [6]; [17] 5% | [6]; [18] -31% | [7]; at 1.2 µM -56% | [7]; at 3.7 µM -40% | [8]; at 1.2 µM -44% | [8]; at 3.7 µM -37% | [8]; at 11.0 µM 36% | [9]; at 1.2 µM -34% | [9]; at 3.7 µM -38% | [10]; [17] 27% | [11]; at 1.2 µM -28% | [11]; at 3.7 µM -36%
